Inconclusive results are not listed. Active and inactive are the calls of the source. Unless noted, calls follow the shape of the dose curve; as a rule, active = well fitted curve in the direction sought with a large enough effect in the repeat runs; inconclusive = weak or mixed curves; inactive = no such curve, though single readings can be large; an effect the other way counts as inactive or inconclusive.
Assays:
[1] = qHTS assay to identify aromatase inhibitors - cell viability counter screen (AID 743084);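 also: cells stimulated with testosterone during compound exposure; nearly all actives have a fitted effect of over 55% in size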
[2] = target: Aryl hydrocarbon receptor (Homo sapiens) (UniProt P35869); test: qHTS assay to identify small molecule that activate the aryl hydrocarbon receptor (AhR) signaling pathway (AID 743085);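 also: HG2L7.5c1 human HepG2 liver cells with stably integrated DRE-driven firefly reporter; series mostly up to about 70 µM; nearly all actives have a fitted effect of over 15% in size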
Procedure, shortened: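 24 h compound exposure, 37C, HepG2-derived HG2L7.5c1 cells with DRE-responsive luciferase. Readouts: fluorescence viability, then luminescence at room temperature after 30 min.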

[3] = qHTS assay to identify small molecule that activate the aryl hydrocarbon receptor (AhR) signaling pathway - cell viability counter screen (AID 743086);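 also: HepG2 liver cells carrying the AhR DRE luciferase reporter; series mostly up to about 70 µM; nearly all actives have a fitted effect of over 45% in size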
Procedure, shortened: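 HepG2-AhR-luc (HG2L7.5c1) cells, 4000/well, treated 24 h at 37 C with compound; viability measured as CellTiter-Fluor fluorescence after 30 min in the same wells as the luciferase read.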

[4] = target: Peroxisome proliferator-activated receptor gamma (Homo sapiens) (UniProt P37231); test: qHTS assay to identify small molecule agonists of the peroxisome proliferator-activated receptor gamma (PPARg) signaling pathway (AID 743094; active = well fitted activation curve with a large enough effect in the signal ratio in the repeat runs, not every such curve was filed as active; the % refers to the signal ratio)
Procedure, shortened: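 Beta-lactamase FRET fluorescence was the read-out after a 1 h room-temperature substrate step, following 17 h compound treatment at 37C of HEK293H cells expressing a UAS-driven bla reporter responsive to PPARg.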

[5] = qHTS assay for small molecule agonists of the antioxidant response element (ARE) signaling pathway (AID 743202; active = well fitted activation curve with a large enough effect in the signal ratio in the repeat runs, not every such curve was filed as active; the % refers to the signal ratio)
Procedure, shortened: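 ARE-bla HepG2 cells (beta-lactamase reporter under the antioxidant response element), plated 5 hours, then exposed to compounds 16 hours at 37 C. LiveBLAzer B/G FRET substrate added for 2 hours at room temperature; fluorescence intensity read.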

[6] = qHTS assay for small molecule agonists of the antioxidant response element (ARE) signaling pathway - cell viability counter screen (AID 743203; calls by dose curve; also: nearly all actives have a fitted effect of over 55% in size)
Procedure, shortened: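 HepG2 cells carrying ARE-driven beta-lactamase; 2,000 cells/well; 5 hrs plating; compound pinned from DMSO; 16 hrs 37C/5% CO2; CellTiter-Glo added; 30 min RT; luminescence.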

[7] = qHTS assay for small molecule activators of the heat shock response signaling pathway - cell viability counter screen (AID 743209); also: nearly all actives have a fitted effect of over 50% in size
Procedure, shortened: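 Luminescence from CellTiter-Glo, added after the beta-lactamase FRET read, gave the viability signal. Cells were HSE-bla HeLa treated with DMSO-dissolved compounds for 5 h at 37 C following overnight plating.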

[8] = qHTS assay for small molecule activators of the heat shock response signaling pathway (AID 743210; active = well fitted activation curve with a large enough effect in the signal ratio in the repeat runs, with a control signal flat, not every such curve was filed as active; the % refers to the signal ratio; also: series mostly up to about 63 µM)
Procedure, shortened: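 HSE-bla HeLa cells (beta-lactamase reporter under heat shock response elements), plated overnight, then exposed to compounds 5 h at 37 C; LiveBLAzer B/G FRET substrate added, 2.5 h at room temperature, fluorescence intensity read.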

[9] = qHTS assay to identify small molecule agonists of the peroxisome proliferator-activated receptor delta (PPARd) signaling pathway - cell viability counter screen (AID 743211); also: nearly all actives have a fitted effect of over 55% in size
Procedure, shortened: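 Luminescent ATP viability assay (CellTiter-Glo, 30 min RT) in UAS-bla HEK293H cells carrying the PPAR delta reporter construct, 3000 cells/well, after a 17 h compound treatment at 37 C.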

[10] = target: Peroxisome proliferator-activated receptor delta (Homo sapiens) (UniProt Q03181); test: qHTS assay to identify small molecule agonists of the peroxisome proliferator-activated receptor delta (PPARd) signaling pathway (AID 743212; calls by dose curve)
Procedure, shortened: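 GeneBLAzer UAS-bla HEK293H cells carrying a PPARδ construct were exposed to compounds at 37 °C. Beta-lactamase activity was read by FRET fluorescence after 2 h at room temperature with LiveBLAzer B/G substrate.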

[11] = qHTS assay to identify small molecule antagonists of the peroxisome proliferator-activated receptor delta (PPARd) signaling pathway - cell viability counter screen (AID 743213); also: nearly all actives have a fitted effect of over 50% in size
Procedure, shortened: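 CellTiter-Glo was added to PPARd-bla HEK293H wells following 17 h compound treatment in the presence of 300 nM L165041. Luminescence was recorded after 30 min at room temperature.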

[12] = target: Peroxisome proliferator-activated receptor delta (Homo sapiens) (UniProt Q03181); test: qHTS assay to identify small molecule antagonists of the peroxisome proliferator-activated receptor delta (PPARd) signaling pathway (AID 743215; active = well fitted inhibition curve with a large enough effect in the signal ratio in the repeat runs, not every such curve was filed as active; the % refers to the signal ratio;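 also: cells stimulated with agonist L165041 at 300 nM final during compound exposure; series mostly up to about 62 µM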)
Procedure, shortened: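 Read-out is beta-lactamase FRET fluorescence, measured 2 h after substrate addition at room temperature. Beforehand, UAS-bla HEK293H cells carrying the PPARd reporter were exposed to compounds with L165041 at 300 nM final for 17 h at 37 C.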

[13] = target: Bile acid receptor (Homo sapiens) (UniProt Q96RI1); test: qHTS assay to identify small molecule agonists of the farnesoid-X-receptor (FXR) signaling pathway (AID 743220; active = well fitted activation curve with a large enough effect in the signal ratio in the repeat runs, not every such curve was filed as active; the % refers to the signal ratio)
Procedure, shortened: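 Beta-lactamase reporter under UAS control in GeneBLAzer FXR HEK 293T cells (5000/well) measured with LiveBLAzer FRET substrate after 2 h at room temperature. Compound exposure lasted 16 h at 37C.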

[14] = qHTS assay to identify small molecule antagonists of the farnesoid-X-receptor (FXR) signaling pathway - cell viability counter screen (AID 743221; active = well fitted cell-killing curve with a large enough effect in the repeat runs, not every such curve was filed as active; also: nearly all actives have a fitted effect of over 50% in size)
Procedure, shortened: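 In GeneBLAzer FXR-UAS-bla HEK 293T cells stimulated with 50 uM chenodeoxycholic acid (final), compounds acted for 16 h at 37 C. Viability was assessed afterwards by CellTiter-Glo luminescence.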

[15] = target: Vitamin D3 receptor (Homo sapiens) (UniProt P11473); test: qHTS assay to identify small molecule agonists of the vitamin D receptor (VDR) signaling pathway (AID 743222; calls by dose curve)
Procedure, shortened: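 VDR-bla cells, 2,000/well; 4 h preincubation 37C; cpd (DMSO) 16 h; LiveBLAzer B/G substrate 2 h RT; fluorescence intensity read.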

[16] = target: Vitamin D3 receptor (Homo sapiens) (UniProt P11473); test: qHTS assay to identify small molecule antagonists of the vitamin D receptor (VDR) signaling pathway (AID 743223; active = well fitted inhibition curve with a large enough effect in the signal ratio in the repeat runs, not every such curve was filed as active; the % refers to the signal ratio)
Procedure, shortened: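 Agonist 1alpha,25-dihydroxyvitamin D3 (3 nM in well) was added with each compound to VDR-bla cells preincubated 4 h. Cells stood 16 h at 37C, then FRET substrate 2 h at room temperature; fluorescence intensity recorded.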

[17] = qHTS assay to identify small molecule agonists of the farnesoid-X-receptor (FXR) signaling pathway - cell viability counter screen (AID 743218); also: nearly all actives have a fitted effect of over 45% in size
Procedure, shortened: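 HEK 293T FXR-bla cells; 5 h pre-incubation, 16 h compound exposure at 37 C; LiveBLAzer substrate 2 h RT, then CellTiter-Glo 30 min RT, luminescence.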

[18] = qHTS assay to identify small molecule antagonists of the peroxisome proliferator-activated receptor gamma (PPARg) signaling pathway - cell viability counter screen (AID 743194); also: nearly all actives have a fitted effect of over 55% in size
Procedure, shortened: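 Cytotoxicity counter screen in PPARg-bla HEK293H cells, same wells as reporter assay. Compounds plus 50 nM rosiglitazone (final) for 17 h at 37 C, then viability read by CellTiter-Glo luminescence.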

[19] = target: Bile acid receptor (Homo sapiens) (UniProt Q96RI1); test: qHTS assay to identify small molecule antagonists of the farnesoid-X-receptor (FXR) signaling pathway (AID 743217; active = well fitted inhibition curve with a large enough effect in the signal ratio in the repeat runs, not every such curve was filed as active; the % refers to the signal ratio)
Procedure, shortened: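 HEK 293T FXR-UAS-bla, 5000 cells/well; compound + CDCA 50 uM final; 16 h, 37 °C; B/G FRET substrate 2 h RT; fluorescence.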

[20] = target: Peroxisome proliferator-activated receptor gamma (Homo sapiens) (UniProt P37231); test: qHTS assay to identify small molecule antagonists of the peroxisome proliferator-activated receptor gamma (PPARg) signaling pathway (AID 743191; calls by dose curve; also: series mostly up to about 63 µM; nearly all actives have a fitted effect of over 30% in size)
Procedure, shortened: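 GeneBLAzer PPARg UAS-bla HEK293H cells, 5 h post-plating, exposed to compounds 17 h at 37C. LiveBLAzer B/G FRET substrate added for 1 h at room temperature; beta-lactamase reporter read by fluorescence intensity.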

Measured: Potency

Chain of Peroxisome proliferator-activated receptor gamma (Homo sapiens) (P37231 whole entry, looked up): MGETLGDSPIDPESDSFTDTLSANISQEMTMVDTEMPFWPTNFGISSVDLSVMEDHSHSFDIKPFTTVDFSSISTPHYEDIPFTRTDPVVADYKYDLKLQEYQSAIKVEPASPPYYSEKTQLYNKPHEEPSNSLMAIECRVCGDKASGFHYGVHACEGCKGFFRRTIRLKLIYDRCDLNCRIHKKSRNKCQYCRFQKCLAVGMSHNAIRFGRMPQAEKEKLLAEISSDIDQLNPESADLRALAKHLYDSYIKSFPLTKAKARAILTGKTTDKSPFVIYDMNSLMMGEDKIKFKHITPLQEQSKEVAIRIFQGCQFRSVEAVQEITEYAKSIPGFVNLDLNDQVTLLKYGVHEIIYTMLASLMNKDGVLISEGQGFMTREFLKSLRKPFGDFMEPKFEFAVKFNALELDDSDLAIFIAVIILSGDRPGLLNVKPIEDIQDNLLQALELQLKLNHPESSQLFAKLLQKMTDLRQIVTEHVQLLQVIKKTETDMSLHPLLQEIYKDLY
Chain of Aryl hydrocarbon receptor (Homo sapiens) (P35869 whole entry, looked up): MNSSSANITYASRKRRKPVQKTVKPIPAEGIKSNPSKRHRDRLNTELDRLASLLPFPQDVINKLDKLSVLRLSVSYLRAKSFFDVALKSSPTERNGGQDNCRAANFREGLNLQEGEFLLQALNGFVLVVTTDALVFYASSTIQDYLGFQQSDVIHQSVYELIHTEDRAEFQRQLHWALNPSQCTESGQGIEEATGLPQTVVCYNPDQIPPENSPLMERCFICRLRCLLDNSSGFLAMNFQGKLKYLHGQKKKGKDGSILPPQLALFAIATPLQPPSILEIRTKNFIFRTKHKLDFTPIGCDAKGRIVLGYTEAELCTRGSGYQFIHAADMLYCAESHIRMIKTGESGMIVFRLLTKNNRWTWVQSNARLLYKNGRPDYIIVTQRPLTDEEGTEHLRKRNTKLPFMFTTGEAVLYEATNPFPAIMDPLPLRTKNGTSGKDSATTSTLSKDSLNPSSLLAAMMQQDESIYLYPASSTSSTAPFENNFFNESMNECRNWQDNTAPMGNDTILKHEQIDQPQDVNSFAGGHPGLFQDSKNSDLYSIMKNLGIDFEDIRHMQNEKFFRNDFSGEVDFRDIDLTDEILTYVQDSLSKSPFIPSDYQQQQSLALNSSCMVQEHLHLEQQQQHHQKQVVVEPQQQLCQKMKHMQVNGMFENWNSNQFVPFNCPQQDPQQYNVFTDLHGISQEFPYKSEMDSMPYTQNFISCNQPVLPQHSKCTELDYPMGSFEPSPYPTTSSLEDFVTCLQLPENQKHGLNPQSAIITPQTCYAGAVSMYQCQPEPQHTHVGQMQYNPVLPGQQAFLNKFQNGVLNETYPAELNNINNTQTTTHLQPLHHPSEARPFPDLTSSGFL
Chain of Bile acid receptor (Homo sapiens) (Q96RI1 whole entry, looked up): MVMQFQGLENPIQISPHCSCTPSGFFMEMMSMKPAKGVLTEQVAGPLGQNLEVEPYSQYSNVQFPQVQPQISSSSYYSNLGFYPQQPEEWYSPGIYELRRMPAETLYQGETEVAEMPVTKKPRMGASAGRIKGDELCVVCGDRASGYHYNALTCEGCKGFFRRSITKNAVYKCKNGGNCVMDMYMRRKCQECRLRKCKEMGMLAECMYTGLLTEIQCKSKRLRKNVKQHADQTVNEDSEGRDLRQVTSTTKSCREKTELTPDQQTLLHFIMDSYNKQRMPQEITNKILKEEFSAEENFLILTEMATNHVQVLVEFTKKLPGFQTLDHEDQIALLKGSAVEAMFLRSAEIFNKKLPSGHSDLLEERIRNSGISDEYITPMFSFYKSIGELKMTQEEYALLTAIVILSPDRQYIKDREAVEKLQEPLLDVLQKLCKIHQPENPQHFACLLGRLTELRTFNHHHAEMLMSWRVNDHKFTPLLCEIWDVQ
Chain of Peroxisome proliferator-activated receptor delta (Homo sapiens) (Q03181 whole entry, looked up): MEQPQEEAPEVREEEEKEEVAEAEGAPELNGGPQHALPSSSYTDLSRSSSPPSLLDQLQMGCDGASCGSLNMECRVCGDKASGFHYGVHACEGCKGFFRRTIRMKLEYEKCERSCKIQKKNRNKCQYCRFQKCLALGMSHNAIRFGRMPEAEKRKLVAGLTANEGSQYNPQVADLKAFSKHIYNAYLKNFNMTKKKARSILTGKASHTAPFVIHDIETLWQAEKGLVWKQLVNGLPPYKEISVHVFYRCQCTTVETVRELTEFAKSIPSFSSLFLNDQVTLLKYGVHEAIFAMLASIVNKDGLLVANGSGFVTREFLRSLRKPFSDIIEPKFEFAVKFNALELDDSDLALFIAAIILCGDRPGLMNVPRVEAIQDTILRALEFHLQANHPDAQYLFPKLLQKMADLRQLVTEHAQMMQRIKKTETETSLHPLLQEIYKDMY
Chain of Vitamin D3 receptor (Homo sapiens) (P11473 whole entry, looked up): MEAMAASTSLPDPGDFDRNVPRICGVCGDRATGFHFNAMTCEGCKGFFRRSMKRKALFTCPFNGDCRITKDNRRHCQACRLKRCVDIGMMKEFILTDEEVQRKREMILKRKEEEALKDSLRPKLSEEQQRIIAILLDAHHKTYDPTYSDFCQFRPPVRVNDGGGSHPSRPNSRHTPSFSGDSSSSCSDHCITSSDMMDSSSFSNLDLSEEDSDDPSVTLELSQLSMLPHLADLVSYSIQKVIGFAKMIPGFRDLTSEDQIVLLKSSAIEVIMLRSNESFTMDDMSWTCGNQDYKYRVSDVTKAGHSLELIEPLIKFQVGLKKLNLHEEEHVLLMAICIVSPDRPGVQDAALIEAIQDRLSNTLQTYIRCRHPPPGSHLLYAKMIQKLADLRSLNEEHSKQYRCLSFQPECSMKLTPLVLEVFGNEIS

COC(=O)c1ccccc1C(=O)c1ccc(OCCN2CCCCC2)cc1
not listed: [17] | [18] | [19] | [20]
inactive: all other assays above

CC[C@H](C)C(=O)O[C@H]1C[C@H](O)C=C2C=C[C@H](C)[C@H](CC[C@@H](O)C[C@@H](O)CC(=O)O)[C@H]21
not listed: [5] | [11] | [13] | [16] | [18] | [19] | [20]
inactive: all other assays above

CC(=O)OC(C)OC(=O)C(C)c1ccc(-c2ccccc2)c(F)c1 (stereo not drawn)
not listed: [10] | [14] | [16] | [17] | [20]
inactive: all other assays above

O=C1c2ccccc2C(=O)C1c1ccccc1
not listed: [8] | [15] | [16] | [18] | [19]
inactive: all other assays above

BrCc1cccc(Oc2ccccc2)c1
not listed: [5] | [10] | [11] | [13] | [18] | [19]
inactive: all other assays above

O=C(OCC1(COC(=O)c2cccnc2)CCCC(COC(=O)c2cccnc2)(COC(=O)c2cccnc2)C1O)c1cccnc1
not listed: [13] | [16] | [19] | [20]
inactive: all other assays above

CC1=CCC(C(C)C)=CC1
not listed: [10] | [12] | [13] | [15] | [16] | [19] | [20]
inactive: all other assays above

CCCC/C=C\CCCCCCCCCC=O
not listed: [5] | [12] | [18] | [20]
inactive: all other assays above

CC(=O)NCc1c(I)c(NC(C)=O)c(I)c(C(=O)O)c1I
not listed: [10] | [11] | [12] | [13] | [16] | [19] | [20]
inactive: all other assays above

CC(C)(C)NC(N)=O
not listed: [5] | [9] | [10] | [13] | [17] | [18] | [19]
inactive: all other assays above

Cc1cc(NC(=O)C2=C(O)c3ccccc3S(=O)(=O)N2C)no1
not listed: [11] | [13] | [14] | [16] | [17] | [18] | [19] | [20]
inactive: all other assays above

O=C1CCCC(=O)O1
not listed: [5] | [11] | [12] | [13] | [18] | [19]
inactive: all other assays above

Cc1c(I)c(=O)n(-c2ccccc2)n1C
not listed: [6] | [10] | [13] | [14] | [15] | [16] | [18] | [19]
inactive: all other assays above

N#Cc1ccc(C(=O)O)cc1
not listed: [10] | [12] | [19] | [20]
inactive: all other assays above

— PubChem BioAssay (Tox21)
